PubChem BioAssay AID602250 (The Scripps Research Institute Molecular Screening Center, 2012)
In all, about 360,000 compounds went through this assay and about 2,200 (0.61%) were called active.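 The calls were made as follows: active = inhibition above a per-plate cutoff, the plate's mean sample inhibition plus 3 SD (cut at about 24% in these data); inactive = the rest.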 Only a selection was taken, and actives are over-represented in it overall.

assay: calcium signal blockers in parental CHO-K1 cells – cell-based, Fluo-8 calcium fluorescence, full deck, 1536-well, counter-screen for M1 antagonist project, primary screen (AID 602250); conditions: ATP-induced calcium, Fluo-8 fluorescence, at 3 µM, hits give high values;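 also: 0% = DMSO plus EC80 ATP and 100% = DMSO alone without ATP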

**Q.** Which inhibition does the source give for CCN1C(=O)C(C(=O)NC(C)c2ccccc2)C2CC1(C)Oc1ccccc12 (centres undefined) here?
**A.** -9.9% (inactive)

**Q.** With C=CCNC(=S)NNc1ncnc2sc3c(c12)CC(C)(C)OC3 as the compound, how does the inhibition read?
**A.** -3.73% (inactive)

**Q.** With CCCc1cc(=O)[nH]c(SCC(=O)Nc2sc3c(c2C#N)CCCC3)n1 as the compound, how does the inhibition read?
**A.** 5.46% (inactive)

**Q.** Which inhibition does the source give for CN(N)c1nc(N2CCCC2)nc(N2CCCC2)n1 here?
**A.** 25.6% (active)

**Q.** Which inhibition does the source give for Cc1cc(-c2nnc(SCC(=O)Nc3ccc(S(N)(=O)=O)cc3)n2N)n[nH]1 here?
**A.** -13.8% (inactive)

**Q.** With COc1ccc(NC(=O)/C(C#N)=C\c2cc(OC)c(OCc3ccc(C(=O)O)cc3)cc2Br)cc1 as the compound, how does the inhibition read?
**A.** 24.8% (active)

**Q.** With O=C1C=CN2CCCC2CC1 (centres undefined) as the compound, how does the inhibition read?
**A.** -0.95% (inactive)

**Q.** With COc1ccc(C(C[N+](=O)[O-])n2nc(C)cc2C)cc1 (centres undefined) as the compound, how does the inhibition read?
**A.** -0.39% (inactive)

**Q.** Which inhibition does the source give for Cc1cc(C)c(C#N)c(N2CCC(C(N)=O)CC2)n1 here?
**A.** 23.7% (active)

**Q.** With CCOC(=O)COc1cc(OCC(=O)OCC)c2c(=O)cc(-c3ccccc3)oc2c1 as the compound, how does the inhibition read?
**A.** -13.4% (inactive)

**Q.** Which inhibition does the source give for CS(=O)(=O)c1ccccc1C(=O)Nc1ccc2sccc2c1 here?
**A.** -10.2% (inactive)

**Q.** For CCOC(=O)C1CN(S(=O)(=O)c2ccc(F)cc2)C1, which inhibition is on record?
**A.** 0.12% (inactive)

**Q.** With C=CCO/N=C(\C)c1c(O)c(C)c(-c2ccccc2)n(-c2ccccc2)c1=O as the compound, how does the inhibition read?
**A.** 28% (active)

**Q.** Which inhibition does the source give for COc1ccc(S(=O)(=O)NC2(C(F)(F)F)N=C3SCCN3C2=O)cc1 (centres undefined) here?
**A.** 6.7% (inactive)

**Q.** Which inhibition does the source give for CNS(=O)(=O)c1ccc2c(c1)[nH]c(=S)n2C here?
**A.** 35.9% (active)

**Q.** Which inhibition does the source give for Cc1ccc(Nc2nc(CSc3nnnn3-c3ccccc3)cc(=O)[nH]2)cc1 here?
**A.** 2% (inactive)

**Q.** With CN(Cc1cnccn1)C(=O)c1cc(COc2cccc(C(F)(F)F)c2)on1 as the compound, how does the inhibition read?
**A.** -4.38% (inactive)

**Q.** With OC(COc1ccccc1)CN1CCN(c2cccc(Cl)c2)CC1 (centres undefined) as the compound, how does the inhibition read?
**A.** -14.9% (inactive)

**Q.** With CCN(CC(=O)NC(C)C)C(=O)CCNC(=O)c1ccc(Cl)cc1 as the compound, how does the inhibition read?
**A.** -14.6% (inactive)

**Q.** Which inhibition does the source give for Cc1cc(=O)n2nc(N3CCCC(C(=O)NCc4ccc(Cl)cc4)C3)sc2n1 (centres undefined) here?
**A.** -0.44% (inactive)

**Q.** For Cc1ccc(-n2nc3c(=O)n(C(C)C(=O)NCc4ccc5c(c4)OCO5)nc(C)c3c2C)cc1 (centres undefined), which inhibition is on record?
**A.** -17.4% (inactive)

**Q.** Which inhibition does the source give for COc1ccccc1Cc1c(-c2ccc(Cl)cc2)nc2c3ccccc3ccn12 here?
**A.** -20.1% (inactive)

**Q.** With CC1(C(=O)O)CCC(C(=O)Nc2ccc(Cl)c(Cl)c2)C1(C)C (centres undefined) as the compound, how does the inhibition read?
**A.** -12.5% (inactive)

**Q.** For O=C1NNC(c2ccccc2)=N/C1=C\c1ccc(Cl)cc1, which inhibition is on record?
**A.** 3.07% (inactive)

**Q.** With Cn1c(SCC(=O)N2CCCCC2)nc2c(c1=O)SCC2 as the compound, how does the inhibition read?
**A.** 8.86% (inactive)

**Q.** Which inhibition does the source give for c1ccc(C(=NNc2nc3ccccc3s2)c2ccccn2)cc1 here?
**A.** 35.5% (active)

**Q.** Which inhibition does the source give for CC(=O)c1cccc(NC(=O)C2CCCN2S(=O)(=O)c2cccc3nsnc23)c1 (centres undefined) here?
**A.** 5.27% (inactive)

**Q.** With CCN(CC)CCn1c2c(c(SCC(=O)Nc3nc4ccccc4s3)nc1=O)CCCC2 as the compound, how does the inhibition read?
**A.** 28.3% (active)

**Q.** With Cc1ccccc1-c1nc(C#N)c(NCc2ccco2)o1 as the compound, how does the inhibition read?
**A.** 28.1% (active)

**Q.** For COc1ccc(C2(CNC(=O)Cc3ccc(OC)c(OC)c3)CCCC2)cc1, which inhibition is on record?
**A.** 0.54% (inactive)

**Q.** With CCN(CC)CCN1C(=O)C2C(C(=O)Nc3ccc(Br)cc3)C3C=CC2(O3)C1C(=O)NC1CCCCC1 (centres undefined) as the compound, how does the inhibition read?
**A.** -12.1% (inactive)

**Q.** Which inhibition does the source give for CCCCSc1[nH]c(=O)c(C(=O)OCC)cc1C#N here?
**A.** 5.2% (inactive)

**Q.** Which inhibition does the source give for c1ccc2c(c1)OCC(CNc1ncnc3nc[nH]c13)O2 (centres undefined) here?
**A.** 44.4% (active)

**Q.** For Cn1c(SCC(=O)NC2CCCCC2)nnc1-c1cc2ccccc2o1, which inhibition is on record?
**A.** -5.47% (inactive)

**Q.** Which inhibition does the source give for Cn1nccc1C(=O)NC1CCCc2c1cnn2-c1ccc(F)cc1F (centres undefined) here?
**A.** 28.7% (active)

**Q.** With CC(=O)c1cccc(NC(=S)N2CCN(S(C)(=O)=O)CC2)c1 as the compound, how does the inhibition read?
**A.** -7.23% (inactive)

**Q.** For CC1(C(=O)NCc2ccc3c(c2)OCO3)CCN1CCc1ccccc1 (centres undefined), which inhibition is on record?
**A.** -8.04% (inactive)

**Q.** For COC(=O)C1=C(N)Oc2cc(C)oc(=O)c2C1c1cccnc1 (centres undefined), which inhibition is on record?
**A.** -3.67% (inactive)

**Q.** For CC(=O)c1cc(C#N)c(SCC(=O)Nc2nccs2)nc1C, which inhibition is on record?
**A.** -13.3% (inactive)

**Q.** Which inhibition does the source give for CCC1Oc2ccc(Cl)cc2N(CC(=O)O)C1=O (centres undefined) here?
**A.** -18.5% (inactive)

**Q.** With CC1CCCN(CC(O)COc2ccc3c(c2)OCO3)C1 (centres undefined) as the compound, how does the inhibition read?
**A.** -7.13% (inactive)

**Q.** For CC(=O)C1=CCC(c2ccccc2)N(S(=O)(=O)c2ccc(C)cc2)C1 (centres undefined), which inhibition is on record?
**A.** -16.2% (inactive)

**Q.** For COc1ccc(CCNc2nc3ccc(C)cc3n3cnnc23)cc1OC, which inhibition is on record?
**A.** -5.44% (inactive)

**Q.** Which inhibition does the source give for O=S(=O)(c1cccc(S(=O)(=O)N2CCC(n3nnc4ccccc43)CC2)c1)N1CCCCC1 here?
**A.** 25.7% (active)

**Q.** For Cc1c(NC(=O)CSCc2ccccc2)cccc1C(=O)O, which inhibition is on record?
**A.** -4.2% (inactive)

**Q.** Which inhibition does the source give for Cc1cc2oc(=O)cc(CN(C)Cc3ccccc3)c2cc1Cl here?
**A.** 6.2% (inactive)

**Q.** For O=C(COc1ccccc1)N1CCN=C1SCc1cccc(F)c1, which inhibition is on record?
**A.** -5.27% (inactive)

**Q.** For Cc1onc(-c2c(F)cccc2Cl)c1C(=O)N(C)CC(=O)Nc1cccc(F)c1, which inhibition is on record?
**A.** -0.6% (inactive)

**Q.** With O=C(c1cc(COc2c(F)cccc2F)on1)N1CCSCC1 as the compound, how does the inhibition read?
**A.** -8.58% (inactive)

**Q.** For CC(C)CN(CC(C)C)CC(O)CN(c1ccccc1)S(=O)(=O)c1ccccc1[N+](=O)[O-] (centres undefined), which inhibition is on record?
**A.** -22.2% (inactive)

**Q.** With COc1cc(S(=O)(=O)N2CCOCC2)ccc1NC(=O)COc1ccc(N(C)S(=O)(=O)c2ccc(C)cc2)cc1 as the compound, how does the inhibition read?
**A.** -12% (inactive)

**Q.** With COCCCN(C(=O)Cn1ncc2c(=O)oc3ccc(C)cc3c21)C(C)c1ccncc1 (centres undefined) as the compound, how does the inhibition read?
**A.** -9.26% (inactive)

**Q.** Which inhibition does the source give for COc1cccc(N2CCN(C(=O)C3CCCN(S(=O)(=O)c4cnc[nH]4)C3)CC2)c1 (centres undefined) here?
**A.** 2.59% (inactive)

**Q.** With CC(C)n1c(=O)[nH]c2cc(C(=O)Nc3ccccc3)ccc21 as the compound, how does the inhibition read?
**A.** 2.48% (inactive)

**Q.** Which inhibition does the source give for Cn1nccc1C(=O)NC1CCCc2c1cnn2-c1ccccc1F (centres undefined) here?
**A.** 26.9% (active)

**Q.** For CN(C)C(CNC(=O)c1cc2ccccc2o1)c1ccccc1 (centres undefined), which inhibition is on record?
**A.** -1.56% (inactive)

**Q.** For Cn1c(SCC(=O)NC2CCCCC2)nnc1-c1ccc(N)cc1, which inhibition is on record?
**A.** 3.52% (inactive)

**Q.** Which inhibition does the source give for CC1(C)CC(=O)c2cnc3nc4ccccc4n3c2C1 here?
**A.** -11.2% (inactive)

**Q.** For CC(C)(C)OC(=O)C[C@@H]1C/C=C\C[C@@H](CC(=O)NCCO)C(=O)N[C@H](Cc2c[nH]c3ccccc23)COC1=O, which inhibition is on record?
**A.** -11.8% (inactive)
